Screening data (PubChem BioAssay)
nsP2pro inh = Primary qHTS for inhibitors of NSP2Pro chikungunya virus (CHIKV) | Potency, µM (highest dose often 24.9 µM), for inactives: at the highest dose activity change, negative = inhibition, most hits filed as inhibitors | actives 1.1% (n = 31,000) | Polyprotein P1234 (Chikungunya virus (strain S27-African prototype)), Q8JUX6 | FRET peptide cleavage, nsP2pro, fluorescence 1 h; further: nearly all actives have a fitted effect of over 60% in size
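Recombinant nsP2pro (150 nM) was preincubated with compound 15 min at room temperature in 10 mM Tris-HCl pH 8.0, 0.01% Tween 20. Peptide 2 FRET substrate (2.5 uM) was then added and fluorescence read after 1 h. Seven-point series, up to 25 uM.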
nsP2 cell sec = Secondary cell base assay for inhibitors of NSP2Pro Chikungunya virus (CHIKV); actives 10% (n = 450); Potency, µM (titrated, usually from 51.1 µM), for the others: at the highest dose activity change, negative = inhibition, most hits filed as inhibitors; cell-based CHIKV nsP2 protease reporter assay; shares compounds with nsP2pro inh; AID 1964100, 2024; further: nearly all actives have a fitted effect of over 70% in size
CHIKV NSP2 FL = Selectivity profile for inhibitors of NSP2Pro chikungunya virus (CHIKV): Full length NSP2 enzyme counterscreen (CHIKV-NSP2); shares compounds with nsP2pro inh; Full-length CHIKV NSP2 protease enzymatic counterscreen; Potency, µM (series often up to 50.7 µM), inactives show top-dose activity change, negative = inhibition, most hits filed as inhibitors; actives 39% (n = 410); further: nearly all actives have a fitted effect of over 65% in size
Furin counter = Selectivity profile for inhibitors of NSP2Pro chikungunya virus (CHIKV): Human furin counterscreen; shares compounds with nsP2pro inh; actives 6% (n = 410); Recombinant human furin enzymatic counterscreen, fluorogenic substrate; Potency, µM (titrated, usually from 50.6 µM), inactives show top-dose activity change, negative = inhibition, hits mostly inhibitors
nsP2 NS23 pep = Selectivity profile for inhibitors of NSP2Pro chikungunya virus (CHIKV): Endogenous NS2/3 peptide Counterscreen; shares compounds with nsP2pro inh; Purified CHIKV nsP2 protease, endogenous NS2/3 peptide cleavage; Potency, µM (doses to about 51 µM), for inactives: top-dose activity change, negative = inhibition, hits mostly inhibitors; actives 34% (n = 410); further: nearly all actives have a fitted effect of over 55% in size
Papain cs = Selectivity profile for inhibitors of NSP2Pro chikungunya virus (CHIKV): Papain Counterscreen | AID 1964104, 2024 | actives 5% (n = 410) | Potency, µM (titrated, usually from 51 µM), without a hit: top-dose activity change, negative = inhibition, actives largely listed as inhibitors | shares compounds with nsP2pro inh | purified papain protease activity, enzymatic inhibition
nsP2pro conf qHTS = Confirmatory qHTS for inhibitors of NSP2Pro chikungunya virus (CHIKV); actives 43% (n = 410); shares compounds with nsP2pro inh; CHIKV nsP2 protease enzymatic activity, qHTS; Potency, µM (series often up to 25.5 µM), without a hit: at the top dose activity change, negative = inhibition, hits mostly inhibitors; further: nearly all actives have a fitted effect of over 75% in size
HCV NS3 4A cs = Selectivity profile for inhibitors of NSP2Pro chikungunya virus (CHIKV): NS34A-HCV Counterscreen. shares compounds with nsP2pro inh. HCV NS3/4A protease biochemical counterscreen. Potency, µM (top dose mostly 50.9 µM), usual class: inhibitors. actives 20% (n = 410). AID 1964106, 2024; further: nearly all actives have a fitted effect of over 55% in size
An asterisk follows results filed as active; i = inactive; ? = inconclusive; ! = repeats disagree; [ ] = remark or other dose. This excerpt belongs to a sample that is enriched for hits. The call rests on the fitted dose curve. On the % scale 0 is the no-effect control and ±100 the full control effect; potency means the concentration at half of the fitted maximal effect.

SMILES | nsP2pro inh | others
COc1cccc(C(=O)CCN[C@@H](C)[C@H](O)c2ccccc2)c1 | 1.57µM* | nsP2 cell sec=53.6%;CHIKV NSP2 FL=5.8µM*;Furin counter=-3.7%;nsP2 NS23 pep=10.3µM*;Papain cs=-2.6%;nsP2pro conf qHTS=1.26µM*;HCV NS3 4A cs=i
CC(C)=CCC1=C(O)c2ccccc2C(=O)C1=O | ? | nsP2 cell sec=?;CHIKV NSP2 FL=?;Furin counter=-10.9%[100 µM];nsP2 NS23 pep=?;Papain cs=-27.2%[100 µM];nsP2pro conf qHTS=-30.8%[50 µM];HCV NS3 4A cs=i
CCOC(=O)C(Cc1ccccc1)NC(=O)Cn1nnc(-c2ccc(C)cc2)n1 (centres undefined) | -19.6%
COc1ccc(-c2nc3ccc(OC)cc3s2)cc1 | 1.0%
COc1ccc(CNC(=O)c2ccc(CN3C(=O)NC4(CCOCC4)C3=O)cc2)cc1 | -5.4%
CN(C)C(=O)N1CCN(c2ccc(Cl)nn2)C(=O)C1 | -20.5%[39.2 µM]
COCCOc1cnc2ccn([C@H](C)c3nnc4c(F)cc(-c5cnn(C)c5)cn34)c(=O)c2c1 | ? | nsP2 cell sec=3.2%;CHIKV NSP2 FL=-25.9%;Furin counter=-16.7%;nsP2 NS23 pep=-13.2%;Papain cs=3.5%;nsP2pro conf qHTS=?;HCV NS3 4A cs=i
COCCNC(=O)C1CCC(=O)N1C1CCNCC1 (centres undefined) | 3.1%
Cc1cc(C)nc(NC(=S)N2CCN(c3nnc(C(F)(F)F)s3)CC2)c1 | -1.8%
O=C1CC2(CCN(C(=O)C3CCN(C(=O)c4ccccc4F)CC3)CC2)Oc2ccccc2N1 | i
Oc1c(C(c2ccc(Cl)cc2Cl)N2CCOCC2)sc2nc(-c3ccco3)nn12 (centres undefined) | -20.4%
CCN1C(=O)Cc2cc(C(=O)NCc3c(C)cc(C)cc3C)ccc21 | -1.8%
Cc1cc(C)nc(NC(=S)N2CCN(c3ccc([N+](=O)[O-])cc3Cl)CC2)c1 | -6.2%
CC(C)(C)OC(=O)N1CCN(c2ccc(NCc3ccc(-c4ccc(C#N)cc4)o3)nc2)CC1 | 0.2%
C/C(=N\N=C(N)N)c1ccc(NC(=O)Nc2ccc(/C(C)=N/N=C(N)N)cc2)cc1 | 8.81µM* | nsP2 cell sec=5.8%;CHIKV NSP2 FL=16.3µM*;Furin counter=16.3µM*;nsP2 NS23 pep=29.1µM*;Papain cs=?;nsP2pro conf qHTS=8.96µM*;HCV NS3 4A cs=18.3µM*
Cc1cccc(NC(=O)CSc2nc3ccccc3nc2N2CCC(C)CC2)c1 | -14.9%
N#Cc1ccnc(N2C(=O)CC[C@H]2C(=O)N(c2cncc(F)c2)[C@H](C(=O)NC2CC(F)(F)C2)c2ccccc2Cl)c1 | ? | nsP2 cell sec=?;CHIKV NSP2 FL=-24.3%;Furin counter=-2.9%;nsP2 NS23 pep=-4.5%;Papain cs=-6.6%;nsP2pro conf qHTS=-8.6%;HCV NS3 4A cs=?
Cc1ccc(C(=O)Nc2ccccc2C(=O)Nc2nc(-c3ccccc3)cs2)cc1 | -1.8%
CC(C)CC(=O)N1CC(=O)Nc2ccc(F)cc2C1c1ccccc1 (centres undefined) | -27.7%
COc1ccc(CC(=O)N2CCC(c3n[nH]c(=O)n3Cc3ccc(F)cc3)CC2)cc1 | i
Nc1ccccc1 | 0.5%
CNC(=O)c1cc(C2CC2)nc2onc(C3CCN(C(=O)c4ccc(Cl)nc4)C3)c12 (centres undefined) | i
O=C(Nc1ccccc1)c1cnc(N2CCCCC2)c2ccccc12 | 13.5%
